Dicer processing: inhibitors of human Dicer processing of pre-microRNA. Q9UPY3. cat-ELCCA pre-miR-21 Dicer processing, chemiluminescence; active compounds read high. z-score at 25 µM. 47,000 compounds, 6% hits. AID 1347074; in the data active = z-score above about 3, passing the limit was not always enough;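 note: plate controls were vehicle for no effect and no enzyme for full effect; higher signal means more uncleaved substrate so more Dicer inhibition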
The depositor's hits bear a star. The sample as a whole holds a higher share of hits than the screen did.

SMILES | Dicer processing
Cc1ccc(-c2nnc(Nc3cccc(O)c3)c3ccccc23)cc1S(=O)(=O)N(C)C | 0.46
CCOC(=O)C1=C(C)NC2=C(C(=O)CC(c3ccc(OC)cc3)C2)C1c1ccc(OC)c(OC)c1 (stereo unspecified) | -0.75
CC(C)(C)c1ccc(C2=NNC(SCC(=O)c3ccc(Cl)cc3)=NN2)cc1 | -0.55
CN(C)/C=C/C=c1/c(=O)c2cccc3cccc1c32 | 3.7*
COc1ccc(-n2sc3c(c2=S)-c2ccccc2NC3(C)C)cc1OC | 2
O=C1NC2=C(C(=O)c3ccccc32)C(c2ccc([N+](=O)[O-])cc2)S1 (stereo unspecified) | -0.39
COc1cc(Cl)c(NC(=O)c2cc(Cl)cc(Cl)c2)c(Cl)c1 | 0.6
CCOC(=O)c1c(C)sc2c1Nc1cc(Cl)ccc1S2 | 1.3
CC(C)OC(=O)c1ccc(COC(=O)CCc2nc3ccccc3[nH]c2=O)cc1 | 3.4*
Cc1c(NC(=O)c2ccco2)cc2c(c1[N+](=O)[O-])C(C)(C)CC2(C)C | -0.47
Cc1ccc(-c2nc3cc(N)ccc3o2)cc1N | 0.6
NN/C(N)=N/C(N)=Nc1ccc(F)cc1 | 3*
Cc1ccccc1-n1cc(C#N)c(=O)[nH]c1=O | 0.27
Cc1ccc2ncnc(Nc3ccc(Cl)cc3)c2c1 | -0.33
COc1cc(/C=N/c2nccs2)ccc1O | 3.1*
O=c1cc(NCc2ccccc2)[nH]nc1-c1ccccc1 | -0.39
Cc1ccc2nc3c(cc2c1)c(=O)n(-c1ccccc1)c1c3c(=O)n(C)c(=O)n1C | -1.8
CC1=C(C(=O)OC(C)C)C(c2ccc(Cl)cc2)C2=C(CC(c3ccccc3)CC2=O)N1 (stereo unspecified) | 2
O=C(NCCc1ccccc1)c1cc2cccc([N+](=O)[O-])c2[nH]1 | 0.35
COC(=O)C(=O)/C=C(\O)c1ccc(Cl)cc1 | -1.8
O=C(NCc1ccccc1)N/N=C/c1cccs1 | 1.4
O=C(NC1CCCCC1)c1cnn2c1NC(c1ccc(Br)cc1)CC2C(F)(F)F (stereo unspecified) | 5.6*
COc1nccnc1NS(=O)(=O)c1ccc(NC(=O)c2ccc(Br)cc2)cc1 | -0.45
COC(=O)c1ccc(C#CC(C)(C)O)cc1 | 0.97
S=C(N/N=C\c1cccc2ccccc12)Nc1cccc(Cl)c1Cl | 3.8*
SMILES | Dicer processing
Nc1ccc(-c2nc3ccccc3n2CCOc2ccccc2)cc1 | 4.3*
Clc1ccccc1CNc1nc2ccccc2n1CCN1CCCCC1 | 2.6
COC(=O)/C=c1\sc2nc3ccccc3n2c1=O | 0.43
Cc1ccccc1Cn1c(SCc2nn[nH]n2)nc2c1c(=O)n(C)c(=O)n2C | 3.5*
CC(=O)n1nccc1-c1sc2ccc(Cl)cc2c1C | 1.3
CC(C)(C)Nc1nc(Oc2ccc(=O)n(-c3ccccc3)n2)nc(N2CCOCC2)n1 | -0.55
O=c1c(O)c(-c2ccc(O)c(O)c2)oc2cc(O)cc(O)c12 | 0.32
N#C/C(=C1C=C/C(=N\O)C(Br)=C/1)c1ccccc1 | -0.66
O=C1CC(c2cn(Cc3ccccc3)c3ccccc23)C(=O)N1c1ccc(O)cc1 (stereo unspecified) | 5.6*
C=CCOc1ccc(C2N3CC4(C)CN2CC(C)(C3)C4=O)cc1 (stereo unspecified) | -0.15
Clc1cc(Cl)cc(C=NCc2ccccc2)c1 | -0.74
CC(C)(C)c1cc2nc(C(F)(F)F)cc(NNC(=O)Nc3ccccc3)n2n1 | 0.68
CCOC(=O)c1c(C)n(-c2ccccc2)c2ccc(OC(=O)c3cccs3)cc12 | 1.4
CC(C)(C)c1ccc(-c2nc(NCCN3CCOCC3)c3ccccc3n2)cc1 | -1.5
COc1ccc2c(c1)SC1=NC(=O)C(Cc3ccccc3)C(=O)N12 (stereo unspecified) | 1.6
NS(=O)(=O)c1ccc(Nc2nc(-c3cccnc3)cs2)cc1 | 1.4
Clc1ccc(-c2nnc(-c3ccccc3)o2)cc1 | 1.1
CC1(C)CCC(=O)N(c2ccc(OC(F)(F)F)cc2)C1=O | 2
Cc1cc2n(n1)C(c1ccc(O)cc1O)Nc1c(C)cccc1-2 (stereo unspecified) | 1.5
CCOC(=O)c1c(C)oc2ccc(OC(C)=O)cc12 | 6.7
Nc1nccc(-c2nn(-c3ccc(F)cc3)ccc2=O)n1 | 0.22
COc1ccc(/C(O)=C2/C(=O)C(=O)N(CCCC(=O)O)C2c2cccnc2)cc1 (stereo unspecified) | 15
Oc1ccccc1/C=N/NC(=S)NCCc1ccccc1 | 12
O=C(/C=C/c1ccccc1)NC(=S)Nc1ccc(OC(F)(F)F)cc1 | -0.76
COc1cc2c(cc1OC)C1(CCCC1)CN(C(=O)c1cc(Br)ccc1OC)C2 | 0.12
SMILES | Dicer processing
CCOC(=O)c1nnn2c1nc(SC(C(C)=O)C(=O)OCC)c1ccccc12 (stereo unspecified) | -1.2
CCCCCSc1nnc2c(n1)OC(C)=Nc1ccccc1-2 | 0.64
CC(C)c1ccc(N2C(=O)/C(=C/N(C)C)SC2=S)cc1 | 0.36
Nc1c(C(=O)N/N=C/c2ccc(Cl)cc2)sc(=S)n1-c1ccccc1 | 1.4
CC(C)=CC(NCc1ccccc1O)C(=O)O (stereo unspecified) | -1.5
CCSc1nnc2c(n1)OC(C)=Nc1ccc(Br)cc1-2 | 3.4*
COc1cccc2c1OC(c1cccc(OC)c1OC)N1N=C(c3ccccc3O)CC21 (stereo unspecified) | 2.1
O=C1CCCC(O)=C1C=Nc1ccccc1 | 0.6
COc1ccc(/C(O)=C2/C(=O)C(=O)N(CCN(C)C)C23C(=O)N(C)c2ccccc23)cc1 (stereo unspecified) | 1.9
Cc1cc(=O)[nH]c(Cc2c(Cl)cccc2Cl)n1 | -2.1
COC(=O)c1sccc1N/C=C(\C#N)S(=O)(=O)c1cccs1 | 19*
COc1ccc(-c2cc(-c3ccc(C)cc3)[nH]c(=S)c2C#N)cc1 | 0.56
COc1ccc(/C(O)=C2/C(=O)C(=O)N(CCc3ccccc3)C2c2ccccc2F)cc1 (stereo unspecified) | -0.52
COc1cccc(-c2nnc(SCc3ccc(Cl)cc3)o2)c1 | 3.1*
O=C(Nc1ccc(Sc2ccccc2)nc1Sc1ccccc1)c1cccs1 | -0.73
O=C1Nc2ccccc2C1=Nc1ccc(Cc2ccc(N=C3C(=O)Nc4ccccc43)cc2)cc1 | 3.9*
O=C(CSc1nnc2sc3ccccc3n12)N1CCN(c2ccccc2)CC1 | 3.7*
Cc1ccc(/C=c2\sc3nc(-c4ccccc4)c(-c4ccccc4)n3c2=O)o1 | 0
CCC(COC(C)=O)Nc1nc2c(c(=O)n(C)c(=O)n2C)n1Cc1ccccc1 (stereo unspecified) | -0.06
C=CCN(CC=C)Cc1c(C)[nH]c2ccc(OCC)cc2c1=O | 0.47
COc1ccc(C2C3C(=O)N(c4ccc(F)cc4)C(=O)C3ON2c2ccccc2)cc1 (stereo unspecified) | 0.49
O=C1CC(c2ccc(Cl)cc2)c2cc3c(cc2N1)OCO3 (stereo unspecified) | 3.6*
COc1ccc(OC)c(Nc2nc(-c3ccncc3)cs2)c1 | 1.7
Cc1ccc(NNC(=O)CCc2ccccc2)cc1C | 3.5*
O=C(NN1CC(=O)N(c2cc(Cl)cc(Cl)c2)CC1=O)c1cccs1 | -0.11
SMILES | Dicer processing
CCOC(=O)NC1=C(C#N)C=Nc2ccccc2N1 | 23*
O=c1[nH]c2nc3ccccc3n2c(O)c1Cc1ccccc1 | -0.43
CC(C)N(CCO)S(=O)(=O)c1ccc(N)cc1 | 1.1
CCCCC(CC)CNC(=O)C1C2C=CC(O2)C1C(=O)O (stereo unspecified) | -0.18
Nc1cccc(-c2nc3ccccc3[nH]2)c1 | -0.02
Cc1nnc(N2C(=O)C(=O)/C(=C(/O)c3ccccc3)C2c2ccccc2)s1 (stereo unspecified) | 1.5
